In PubChem BioAssay (NCATS) one finds max response data, which are given here for 19 compounds.

Where “and” joins values, the source holds several entries; their conditions need not be identical. Identical values can stand only once. Results filed as inconclusive are left out. Unmarked numbers belong to inactive results. The call rests on the fitted dose curve; in most records, active means well fitted inhibition curve with a large enough effect; inconclusive means small, poorly fitted or top-dose-only effect; inactive means flat fitted curve, though single readings scatter. Where a SMILES comes first, the peptide text is derived from it. Bridges are numbered along the chain shown (N, C = ends). [ ]: non-standard residue; d: D form. The star is where a group is joined. X1 = CC[C@@H](C)[C@@H](N)C1=N[C@H](C(=O)*)CS1; d(aIle) = CC[C@H](C)[C@@H](N)C(=O)O; dOrn = NCCC[C@@H](N)C(=O)O
On the % scale 0 is the no-effect control and ±100 the full control effect.

This test concerns KB-3-1. Description: Cytotoxic Profiling of Annotated Libraries Using Quantitative High-Throughput Screening (AID 1296008). Further: nearly all actives have a fitted effect of over 60% in size. As to conditions: Five cell lines viability, CellTiter-Glo ATP luminescence, 48-72 h; max response: hits give low values. The procedure, abridged: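 Cells exposed to compounds for 48 or 72 hr at 37 degrees Celsius. Viability read as ATP-coupled luminescence with CellTiter-Glo after 10 min at room temperature.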
As for `CNC(C)CCC=C(C)C` (centres undefined), the max response is -7.11%.

For `CN[C@@H]1[C@@H](O[C@H]2O[C@H](CO)[C@@H](N)[C@H](O)[C@H]2O)O[C@H]2C[C@@H](N)[C@@H](O[C@H]3[C@H](O)[C@@H](O)[C@H](N)C[C@@H]3N)O[C@@H]2[C@@H]1O`, the max response is 9.56%.

In the case of `CC1(C)[C@@H]2CC[C@@]1(C)[C@H](OC(=O)CSC#N)C2`, the max response is 3.19%.

`CO[C@H]1C=CO[C@@]2(C)Oc3c(C)c(O)c4c(O)c(cc(O)c4c3C2=O)NC(=O)/C(C)=C\C=C/[C@H](C)[C@H](O)[C@@H](C)[C@@H](O)[C@@H](C)[C@H](OC(C)=O)[C@@H]1C`: the max response was -3.21%.

In the case of `CO[C@H]1C[C@H](O[C@@H]2/C(C)=C/C[C@@H]3C[C@@H](C[C@]4(CC[C@H](C)[C@@H](C5CCCCC5)O4)O3)OC(=O)[C@@H]3C=C(C)/C(=N/O)[C@H]4OC/C(=C\C=C\[C@@H]2C)[C@]43O)O[C@@H](C)[C@@H]1O`, the max response is -1.21%.

On to `CC[C@@H](C)[C@H](N)C(=O)O`, for which the max response was -7.63%.

On to `C[C@H](NCCc1ccc(O)cc1)[C@H](O)c1ccc(O)cc1`, for which the max response is -13.6%.

With `Cc1cc(O)c2c(c1)O[C@@]1(C)CC[C@H]3C(C)(C)CCCC34CO[C@@H]2[C@H]41` (some centres undefined), the max response is -3.47%.

Consider `CC(C)[C@@H](C)/C=C/[C@@H](C)[C@H]1CC[C@H]2/C(=C/C=C3\C[C@@H](O)CC[C@@H]3C)CCC[C@]12C`, for which the max response was 8.4%.

For the compound `C[C@@H]1C/C=C/C=C/C=C/C=C/[C@H](O[C@@H]2O[C@H](C)[C@@H](O)[C@H](N)[C@@H]2O)C[C@@H]2O[C@](O)(C[C@@H](O)C[C@H]3O[C@@H]3/C=C/C(=O)O1)C[C@H](O)[C@H]2C(=O)O`, the max response was 3.94%.

Regarding `CC(C)C[C@H](NC(=O)[C@@H](Cc1c[nH]c2ccccc12)NC(=O)[C@H](Cc1ccc(O)cc1)NC(=O)[C@H](CO)NC(=O)[C@H](Cc1c[nH]c2ccccc12)NC(=O)[C@H](Cc1cnc[nH]1)NC(=O)[C@@H]1CCC(=O)N1)C(=O)N[C@@H](CCCN=C(N)N)C(=O)N1CCC[C@@H]1C(=O)NCC(N)=O`, the max response was 0.539%.

With `CC[C@H]1OC(=O)C[C@@H](O)[C@H](C)[C@@H](O[C@@H]2O[C@H](C)[C@@H](O[C@H]3C[C@@](C)(O)[C@@H](O)[C@H](C)O3)[C@H](N(C)C)[C@H]2O)[C@@H](CC=O)C[C@@H](C)C(=O)/C=C/C(C)=C/[C@@H]1CO[C@@H]1O[C@H](C)[C@@H](O)[C@@H](OC)[C@H]1OC`, the max response was 31.7% and -4.31%.

As for `CC[C@@H]1/C=C(\C)C[C@H](C)C[C@H](OC)[C@H]2O[C@@](O)(C(=O)C(=O)N3CCCC[C@H]3C(=O)O[C@H](/C(C)=C/[C@@H]3CC[C@@H](Cl)[C@H](OC)C3)[C@H](C)[C@@H](O)CC1=O)[C@H](C)C[C@@H]2OC`, the max response was -9.83%.

As for `CC[C@@H](C)[C@@H](N)C1=N[C@H](C(=O)N[C@@H](CC(C)C)C(=O)N[C@@H](CCC(=O)O)C(=O)N[C@@H](C(=O)N[C@@H]2CCCCNC(=O)[C@@H](CC(N)=O)NC(=O)[C@@H](CC(=O)O)NC(=O)[C@@H](Cc3cnc[nH]3)NC(=O)[C@@H](Cc3ccccc3)NC(=O)[C@@H]([C@H](C)CC)NC(=O)[C@@H](CCCN)NC2=O)[C@@H](C)CC)CS1` (X1-LE[d(aIle)][dK][dOrn][dI][dF][dH][dD][dN]; lactam 4-C), the max response was 3.54% and -18.2%.

In the case of `CC(C)[C@@H]1CC[C@@H](C)C[C@H]1OC(=O)c1ccccc1O`, the max response was -4.38%.

For `COc1c(O[C@@H]2O[C@H](CO)[C@@H](O)[C@H](O)[C@H]2O)cc2c(c1OC)-c1ccc(SC)c(=O)cc1[C@@H](NC(C)=O)CC2`, the max response was 48.2%.

Turning to `NC[C@@H]1O[C@H](O[C@H]2[C@@H](O)[C@H](O[C@@H]3[C@@H](O)[C@H](N)C[C@H](N)[C@H]3O[C@H]3O[C@H](CO)[C@@H](O)[C@H](O)[C@H]3N)O[C@@H]2CO)[C@H](N)[C@@H](O)[C@@H]1O`, the max response is 5.13%.

With `Nc1nc(/C(=C/CC(=O)O)C(=O)N[C@@H]2C(=O)N3C(C(=O)O)=CCS[C@H]23)cs1`, the max response was -7.11%.

With `CO/N=C(\C(=O)N[C@@H]1C(=O)N2C(C(=O)O)=C(CSC(=O)c3ccco3)CS[C@H]12)c1csc(N)n1`, the max response was 1.31%.
